Screening results as filed in PubChem BioAssay.
This excerpt belongs to a sample that is enriched for hits.
Pf Dd2 inh = qHTS Primary assay for Inhibitors of Plasmodium falciparum Dd2 growth in vitro; P. falciparum Dd2 growth, SYBR Green, 72 h; Potency, µM (highest dose often 28.9 µM), without a hit: at the top dose activity, negative = inhibition, usual class: inhibitors; actives 4.3% (n = 120,000); active = well fitted inhibition curve with a large enough effect;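 note: plate controls were DMSO vehicle for no effect and reference drug for full effect; nearly all actives have a fitted effect of over 65% in size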
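Infected erythrocytes (Dd2, 0.3% parasitemia, 2.5% hematocrit final) are added to compound in RPMI-1640/Albumax II medium, grown 72 h at 37C in low oxygen, then lysed with saponin/Triton-X containing SYBR Green and read by fluorescence.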
An asterisk follows results filed as active; i = inactive; [ ] = another dose, or the depositor's remark. Potency is the fitted concentration of half-maximal effect.

SMILES	Pf Dd2 inh
COc1ccccc1CC(=O)N1C[C@H](c2nc(-c3ccncc3)no2)[C@@H](C)C1	i
CN(C)CCNC(=O)c1nc2nc(-c3ccccc3)c(-c3ccc(Cl)cc3)cc2n1C	5µM*
CC1CCN(C(=O)c2ccc(CN3C(=O)NC4(CCS(=O)(=O)CC4)C3=O)cc2)CC1	-22%
CCCCN(C)CCNC(=O)C1CCN(c2nc3ccc(CC)cc3s2)CC1	10µM*
CN(CCc1ccccn1)C(=O)C1CCCN(S(=O)(=O)c2ccccc2)CCC(=O)NCC1 (stereo not given)	12%
CCC(=O)N(C1CCOCC1)C1CCN(S(=O)(=O)c2ccccc2F)CC1	-30%
CSc1cccc(NC(=O)Nc2cccc(-c3ccc(N4CCCC4)nn3)c2)c1	0%
COc1ccc(-c2cc(C[C@@H]3CC[C@H](O)[C@@H](CNC(=O)Nc4ccccc4)O3)no2)cc1	i
CCC(=O)N1CCC(N2CC(OCC3CC3)C23CCOCC3)CC1 (stereo not given)	i
COc1cc2c(C(=O)N(C)c3cccc(C(F)(F)F)c3)cn(CC(C)C)c(=O)c2cc1OC	-17%
Cc1ccc(-c2[nH]c3ccccc3c2SCCNC(=O)c2ccc(S(=O)(=O)N3CCOCC3)cc2)cc1	10µM*
COc1cccc(CC(=O)N2CCC3(CC2)CC(Cc2nc(-c4cccnc4)no2)CCO3)c1 (stereo not given)	8.9µM*
Cc1cccc(NC(=O)c2c(NC(=O)c3ccco3)sc3c2CCC(C(C)(C)C)C3)c1 (stereo not given)	7.1µM*
Cn1nnnc1SCCCNCc1cc(Br)ccc1OCc1ccccc1F	7.9µM*
COc1cccc(NC(=O)Nc2cc(-c3cn4cccnc4n3)ccc2OC)c1	i
CCOc1ccccc1NC(=O)C[C@H]1NC(=O)c2ccccc2NC1=O	-8%
Cc1ccccc1-c1nccc2c(=O)cc(-c3ccncc3)oc12	-19%[44.1 µM]
COc1ccccc1-c1cnc(Nc2ccc(CN3CCN(C)CC3)cc2)c2c1CCO2	7.1µM*
Cc1ccc(-n2nc(-c3c(C)nc4scc(CC(=O)NC(C)c5ccccc5)n4c3=O)cc2C)cc1 (stereo not given)	-2%
CC1(C(=O)NC2CCC2)CN(Cc2ccccc2)Cc2ccc(N3CCOCC3)nc21 (stereo not given)	i
CCc1ccccc1N1CC(c2nc3ccccc3n2Cc2cccc(C)c2)CC1=O (stereo not given)	-97%
CCCn1nccc1C(=O)N1CCCC(CCc2cccc(C(F)(F)F)c2)C1 (stereo not given)	i
CCC(=O)N1CCc2c(C(=O)Nc3ccc(OC)cc3OC)cccc21	-21%
CC(C)NC(=O)CCC[C@@H]1[C@H]2CCCN3CCC[C@@H](CN1C(=O)c1cccnc1)[C@@H]23	i
CNC(=O)[C@H]1C[C@H](Oc2ccccc2)CN1S(=O)(=O)Cc1ccccc1	9%
SMILES	Pf Dd2 inh
O=S(=O)(NCCc1noc(-c2ccccc2)n1)c1ccc(Cl)cc1	i
CC(C)OCc1cc(CN2CCN(c3cccc(C(F)(F)F)c3)CC2)c(O)c2ncccc12	1.4µM*
Cc1ccccc1CSc1cn(CC(=O)N2CCCCCC2)c2ccccc12	-26%
CCOC(=O)N1CCc2c(sc(NCc3cc(OC)ccc3OC)c2C(=O)Nc2cc(OC)ccc2OC)C1	11µM*
COc1cccc(-c2cc(C(=O)Nc3cc(OC)c(OC)c(OC)c3)on2)c1	-13%[0.594 µM]
CN(C)CCCC(=O)NC[C@@H]1CC[C@H]2C[C@@H]1C2(C)C	10µM*
CN(C)C(=O)N1CCC2(CC1)CN(C(=O)CCCN)Cc1ccccc1O2	10%
CCN(Cc1ccccc1)C(=O)c1c(C)oc2ccn(Cc3ccccc3F)c(=O)c12	i
COc1ccc(-c2cc(N3CCC(NC(=O)Cc4ccc(Cl)cc4)CC3)n[nH]2)cc1	-13%
O=C(c1ccccc1F)N1CCC2(C1)C(=NC1CCCC1)NC(=O)N2c1cccnc1 (stereo not given)	-1%
CC(=O)N1CCC2(CC1)CC(=O)N(c1ccccc1)c1ccccc1O2	-8%
O=C(NCc1cccnc1)c1nc(-c2ccc(Cl)cc2Cl)c2cnccn12	11µM*
O=C(Cn1nc(-c2ccc(Cl)cc2)c2ccccc2c1=O)Nc1cccc(C(F)(F)F)c1	16%
COc1ccc(-c2nc3c(c(SCC(=O)N(C)c4ccccc4)n2)Cc2cc(C)ccc2O3)cc1	9%
CC1CCCCN1C(=O)CSc1nnc(-c2ccccc2Cl)o1 (stereo not given)	-18%
COC[C@H]1CCCN1Cc1nc(C2(O)CCN(Cc3ccc(OC)cc3)CC2)cs1	i
CC(=O)N1CCC([C@@H]2CN(Cc3ccc(C(F)(F)F)cc3)C[C@H]2CO)CC1	-12%
O=C(c1ccccc1)N1CCc2c(n(Cc3ccccc3)n(-c3ccccc3)c2=O)C1	-1%[44.1 µM]
CCC(Sc1nc2ccccc2c2nc(CCn3cncc3C)nn12)C(=O)Nc1cccc(OC)c1 (stereo not given)	7.1µM*
CC(C)C(=O)N1CCN(c2nc3c(s2)CC(C(=O)Nc2ccc(Cl)cc2)CC3)CC1 (stereo not given)	i
CC1CCCCN1C(=O)c1ccc2c(c1)N(Cc1cccc(Cl)c1)C(=O)c1ccccc1S2=O (stereo not given)	-12%
O=C1NCN(Cc2ccc(Cl)cc2)C12CCN(Cc1ccccc1C(F)(F)F)CC2	i
CNC(=O)Nc1ccc(C)n(CC(=O)N2CCN(c3cccc(Cl)c3)CC2)c1=O	i
CC1=C(c2ccc(Cl)cc2)S(=O)(=O)N=C1N1CCN(c2cccc(C)c2C)CC1	-14%
COc1ccc(C(=O)N2CC[C@@H]3CN(S(C)(=O)=O)[C@@H]3C2)c(OC)c1	21%
SMILES	Pf Dd2 inh
CCn1cc(S(=O)(=O)N2CCCCC2c2nc(C3CC3)n[nH]2)cn1 (stereo not given)	1%
COc1cccc(C(=O)N2CCC3(CC2)NC(=O)N(Cc2ccccc2)C3=O)c1OC	8.9µM*
CCC(=O)Nc1ccc(C2(C(=O)NC3CC3)CCCCC2)cc1	-19%
O=C(CCCCCn1c(=O)[nH]c2ccccc2c1=O)NCc1ccccc1	10µM*
COCc1ccc(CN[C@H]2C[C@@H](Cc3cc(CCO)on3)C2(C)C)o1	-14%[44.1 µM]
NC(=O)NCCN1CCCC(N2CCN(c3cccc(C(F)(F)F)c3)CC2)C1 (stereo not given)	-10%
CCOC(=O)c1[nH]c(=O)[nH]c1C1CC(=O)Nc2c1cnn2C(CC)CC (stereo not given)	0%
COc1ccc(OC)c(CN2CCCn3nc(C)c(-c4cnccc4C)c32)c1	i
Cc1ccc2nc(CO[C@H]3CN(Cc4ccccn4)C[C@H]3F)[nH]c2c1	-1%[44.1 µM]
CCc1ccccc1NC(=O)Cn1ccn2nc3c(c2c1=O)CCCC3	3%
CC(C)OCCCNC(=O)C1N(C(C)C)C(=O)C12CCCC2 (stereo not given)	33%
COCCN1C(=O)c2ccccc2C(C(=O)NCc2ccccc2)C12CCCCC2 (stereo not given)	-28%
COc1ccc(N2CCN(c3nc(C(=O)NC4CC4)cs3)CC2)cc1	i
COc1ccccc1N1CCN(C(CNC(=O)C(=O)NCc2cccnc2)c2cccnc2)CC1 (stereo not given)	-4%
CCC(C)NC(=O)C(NC(=O)c1ccc(C)cc1)C1CCN(C(=O)C(C)C)CC1 (stereo not given)	-12%
Cc1c(Cl)cccc1NC(=O)c1ccc(C(=O)Nc2cccc(Cl)c2C)cc1	30%
Cc1ccc(NC(=O)c2ccc(-c3cccc(Cl)c3C)o2)cc1	20%
